# From PubChem BioAssay (EPA / NIEHS)
# Inconclusive results are not listed. Activity calls are given as the source filed them. Rule for the calls: active = hit-call score of the fitted dose curve at least 0.9, where 1 is the maximum; inconclusive = response in the unintended direction; inactive = score below 0.9.
# Assay: Tanguay_ZF_120hpf_PIG_legacy: (Legacy) Oregon State University Tanguay Lab 120 Hour Post-fertilization zebrafish Assay for Pigmentation Malformation (AID 2283650);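 note: dechorionated Tropical 5D zebrafish embryos exposed singly from 6 to 120 hpf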
# Experimental: Tanguay_ZF_120hpf_legacy is a whole embryo, multiplexed endpoint assay using zebrafish larvae exposed for 120 hours post fertilization on a 96-well plate.Tanguay_ZF_120hpf_PIG_legacy is one of one assay component(s) measured or calculated from the Tanguay_ZF_120hpf_legacy assay. It is designed to make measurements of zebrafish development as detected with brightfield microscopy of developing zebrafish embryos.Data from the assay component Tanguay_ZF_120hpf_PIG_legacy was analyzed into 1 assay endpoints. This assay endpoint, Tanguay_ZF_120hpf_PIG_legacy, was analyzed in the positive analysis fitting direction relative to DMSO as the negative control and baseline of activity. Using a type of morphology reporter, gain-of-signal activity can be used to understand changes in developmentals as they relate to the whole embryo. To generalize the intended target to other relatable targets, this assay endpoint is annotated to the zebrafish development intended target family, where the subfamily is embryonic pigmentation.
# Zebrafish husbandry: Tropical 5D wild-type adult zebrafish were housed in at an approximate density of 1000 per 100 gallon tank at the Sinnhuber Aquatic Research Laboratory, Oregon State University, Corvallis, OR. Each tank was kept at standard laboratory conditions of 28C on a 14-h light/10-h dark photoperiod in fish water consisting of reverse osmosis water supplemented with a commercially available salt (Instant Ocean). Spawning funnels were placed into the tanks the night prior, and embryos were collected and staged. To increase bioavailability, the chorion was enzymatically removed using pronase (63.6mg/ml, >/= 3.5U/mg, Sigma-Aldrich: P5147) at 4 hours post fertilization (hpf) using a custom automated dechorionator.Chemical exposures: Six hpf dechorionated embryos were placed 1 embryo per well in a 96-well plate prefilled with 90 ul of EM using automated embryo placement systems (AEPS). Ten microliters of each row of dilution plate 2 was added to 2 exposure plates. The final DMSO concentration used was 0.64% (vol/vol). Thirty-two embryos were also exposed to 5uM trimethyltin chloride (positive control). Plates were sealed to prevent evaporation and foil covered to reduce light exposure and kept in a 28C incubator. Embryos were statically exposed until 120 hpf. At 24 hpf, embryos were assessed for photomotor response using a custom photomotor response analysis tool (PRAT) and for developmental toxicity endpoints (MO24: mortality at 24 hpf, DP: developmental progression, SM: spontaneous movement, and NC: notochord distortion). At 120 hpf, locomotor activity was measured using Viewpoint Zebralab and assessed for 18 endpoints. Zebrafish acquisition and analysis program (ZAAP), a custom program designed to inventory, acquire, and manage zebrafish data, was used to collect developmental endpoints as either present or absent (i.e., binary responses were recorded). If mortality occurred for an embryo (at either 24 or 120 hpf), the non-mortality endpoints were not measured.
SMILES,outcome,AC50
C1=Cc2cccc3cccc1c23,inactive,–
Cc1cccc(N)c1N,inactive,–
C[N+](C)(C)CC1CO1 (stereo not given),inactive,–
Clc1ccccc1Cl,inactive,–
CCC12COCN1COC2,inactive,–
CS(=O)(=O)NC(=O)c1cc(Oc2ccc(C(F)(F)F)cc2Cl)ccc1[N+](=O)[O-],inactive,–
CC(C)(O)c1cnn2c(-c3ccc(F)c(-c4c(F)cccc4C#N)c3)cnc2n1,inactive,–
CCN(CC)N=O,inactive,–
O=C(Oc1ccc(Br)cc1)N1CCN2CCC1CC2,inactive,–
Nc1ccc(Cl)cc1N,inactive,–
CC(C)(OOC(C)(C)c1ccccc1)c1ccccc1,inactive,–
O=C1CCCO1,inactive,–
ClC1=C(Cl)[C@]2(Cl)[C@H]3[C@H]([C@@H]4C=C[C@H]3C4)[C@@]1(Cl)C2(Cl)Cl,inactive,–
Cn1cc(-c2ccccc2)c(=O)c(-c2cccc(C(F)(F)F)c2)c1,inactive,–
CCCSC(=O)N(CCC)CCC,inactive,–
C=CCc1ccc2c(c1)OCO2,inactive,–
c1ccc(C2CO2)cc1 (stereo not given),inactive,–
CCOC(=O)[C@]1(c2ccccc2)Oc2ccccc2[C@@H]1N,inactive,–
c1ccc(NNc2ccccc2)cc1,inactive,–
Cc1ccc(N)cc1,inactive,–

SMILES,outcome,AC50
CCCCCCCCOC(=O)c1ccc(C(=O)OCCCCCCCC)c(C(=O)OCCCCCCCC)c1,inactive,–
OCCCl,inactive,–
COc1cc(C=O)cc2c1[C@H](COC(N)=O)[C@]1(OC(C)=O)ON2C[C@H]2[C@@H]1N2C(C)=O,inactive,–
Clc1ccc(C(c2ccc(Cl)cc2)C(Cl)(Cl)Cl)cc1,inactive,–
Cc1ccc([N+](=O)[O-])cc1,inactive,–
O=[N+]([O-])C(Br)(CO)CO,inactive,–
CC(C)COC(=O)c1ccccc1C(=O)OCC(C)C,inactive,–
CN(C)C(=O)Nc1ccc(Cl)cc1,inactive,–
CCN(CC)CCO,inactive,–
COP(=S)(OC)SCN1C(=O)c2ccccc2C1=O,inactive,–
CCOc1cccc(C2(N3CCN(c4ccccc4)CC3)CCC(C)CC2)c1 (stereo not given),inactive,–
Oc1ccccc1Cl,inactive,–
CN(C)[C@@H]1C(=O)C(C(N)=O)=C(O)[C@@]2(O)C(=O)C3=C(O)c4c(O)cccc4[C@@](C)(O)[C@H]3C[C@@H]12,inactive,–
COC(=O)Nc1nc2ccccc2[nH]1,inactive,–
O=Cc1ccco1,inactive,–
CCNS(=O)(=O)C(F)(F)C(F)(F)C(F)(F)C(F)(F)C(F)(F)C(F)(F)C(F)(F)C(F)(F)F,–,46.8 µM (active)
C[C@]12C=CC3=C4CCC(=O)C=C4CC[C@H]3[C@@H]1CC[C@@H]2O,inactive,–
c1ccc2c(c1)-c1cccc3cccc-2c13,inactive,–
CC(C)(C)OOC(C)(C)CCC(C)(C)OOC(C)(C)C,inactive,–
c1ccc2c(c1)oc1ccccc12,inactive,–
